This is a sample that favours compounds with a hit; in the whole collection about 1.7% have one here.
EBNA-1 inh = EBNA-1 DNA-binding inhibitors, primary screen, biochemical, fluorescence polarization | inhibition, % at 14.8 µM | hit rate 0.34% among 300,000 | AID 1950, 2009; in the data active means inhibition above about 28%
LYPLA1 inh = LYPLA1 inhibitors, primary screen, counter-screen for PME1 inhibitor project, biochemical, fluorescence polarization, FP-Rh probe ABPP; hit rate 0.16% among 320,000; recombinant LYPLA1; AID 2174, 2009; inhibition, % at 5.9 µM;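 active means inhibition above the mean of all tested compounds plus 3 SD, set per campaign, cut at about 14% in these data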;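 further: inhibitors block serine hydrolase probe labeling of LYPLA1 so polarization falls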
Target sequence (O75608 whole entry, looked up): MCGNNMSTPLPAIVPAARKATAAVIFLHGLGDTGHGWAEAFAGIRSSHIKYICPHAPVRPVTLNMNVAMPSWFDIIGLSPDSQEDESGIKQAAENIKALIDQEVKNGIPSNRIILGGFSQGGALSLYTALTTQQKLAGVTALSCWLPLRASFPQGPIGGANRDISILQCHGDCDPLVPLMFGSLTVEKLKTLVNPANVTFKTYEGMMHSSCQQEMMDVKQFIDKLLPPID
PAD4 FP inh = human PAD4 inhibitors, primary screen, biochemical, fluorescence polarization, 1536-well format. hit rate 0.41% among 330,000. inhibition, % at 6.36 µM. recombinant PAD4, RCA probe fluorescence polarization. AID 485272, 2010. Protein-arginine deiminase type-4 (Homo sapiens), Q9UM07;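 active means percent inhibition above a cutoff equal to the mean of all tested compounds plus 3 SD, cut at about 15% in these data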
GSTO1 counter = inhibitors of recombinant GSTO1, primary screen, counter-screen for RBBP9 inhibitor project, biochemical, fluorescence polarization; activity-based probe fluorescence polarization; hit rate 1.1% among 300,000; Glutathione S-transferase omega-1 (Homo sapiens), P78417; inhibition, % at 5.96 µM;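 active means inhibition above the campaign mean inhibition plus 3 SD, cut at about 35% in these data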
ZTA DNA inh = blocks Epstein-Barr virus ZTA, an EBNA-1 counter-screen | ZTA-DNA binding, fluorescence polarization | inhibition, % at 11 µM | hit rate 0.15% among 320,000; in the data active means inhibition above about 33%
LYPLA2 counter = LYPLA2 inhibitors, primary screen, counter-screen for PME1 inhibitor project, biochemical, fluorescence polarization, FP-Rh probe ABPP; Acyl-protein thioesterase 2 (Homo sapiens), O95372; recombinant LYPLA2; inhibition, % at 5.9 µM; hit rate 0.38% among 320,000; AID 2177, 2009;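 active means inhibition above the screen-wide mean plus 3 SD, limit set per campaign, cut at about 26% in these data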
Target sequence (O95372 whole entry, looked up): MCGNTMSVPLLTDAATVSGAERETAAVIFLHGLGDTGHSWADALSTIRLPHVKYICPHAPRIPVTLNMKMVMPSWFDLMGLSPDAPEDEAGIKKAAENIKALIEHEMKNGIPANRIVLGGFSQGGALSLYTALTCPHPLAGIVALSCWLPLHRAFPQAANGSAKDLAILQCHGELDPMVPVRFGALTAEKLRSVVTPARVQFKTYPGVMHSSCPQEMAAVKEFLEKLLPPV
GSTO1 inh conf = GSTO1 inhibitor hit confirmation, counter-screen for RBBP9 inhibitor project, biochemical, fluorescence polarization, triplicate. shares compounds with GSTO1 counter. inhibition, % at 5.96 µM. recombinant GSTO1, probe fluorescence polarization. hit rate 54% among 2,400;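 active means inhibition above the primary screen's cutoff, its mean inhibition plus 3 SD, cut at about 35% in these data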;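 further: loss of polarization as inhibitors block binding of rhodamine sulfonate ester activity probe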
GSTO1 recomb ABPP = inhibitors of purified human GSTO1, late-stage follow-up, biochemical, gel ABPP, SE-Rh probe, percent inhibition; recombinant GSTO1, gel ABPP SE-Rh probe fluorescence; inhibition, % at 1 µM; shares compounds with GSTO1 counter; hit rate 30% among 130;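 active means inhibition of the enzyme GSTO1 above about 75%, limit read from the data; inactive means inhibition below that limit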
LYPLA1 confirm = LYPLA1 inhibitors, retest, confirmation, counter-screen for PME1 inhibitor project, biochemical, fluorescence polarization, FP-Rh probe ABPP; shares compounds with LYPLA1 inh; recombinant LYPLA1; inhibition, % at 5.9 µM; hit rate 69% among 480;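 active means mean inhibition across replicates above the hit cutoff set in the primary screen, cut at about 15% in these data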;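 further: loss of FP-Rh probe labeling of LYPLA1 seen as lower polarization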
LYPLA2 conf = LYPLA2 inhibitors, retest, confirmation, counter-screen for PME1 inhibitor project, biochemical, fluorescence polarization, FP-Rh probe ABPP; shares compounds with LYPLA2 counter; recombinant LYPLA2; inhibition, % at 5.9 µM; hit rate 72% among 1,100; AID 2232, 2010;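 active means mean inhibition across replicates above the hit cutoff set in the primary screen, cut at about 26% in these data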;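 further: blocked labeling of the enzyme by serine hydrolase FP-Rh probe lowers polarization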
ZTA inh confirm = EBV Zta binding to ZRE DNA, inhibitors, confirmation, biochemical, fluorescence polarization, triplicate | shares compounds with ZTA DNA inh | inhibition, % at 11.1 µM | hit rate 30% among 320 | AID 2361, 2010;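 active means mean inhibition across triplicate runs above the hit threshold derived for the original primary screen, cut at about 33% in these data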
EBNA-1 counter = EBNA-1 DNA-binding inhibition, counter-screen for ZTA inhibitor project, biochemical, fluorescence polarization | 320 tested, under 10 active | shares compounds with ZTA DNA inh | inhibition, % at 14.8 µM; call rule not given here
PAD4 confirm = human PAD4 inhibitors, confirmation, biochemical, fluorescence polarization. recombinant PAD4, RCA probe fluorescence polarization. hit rate 28% among 1,200. inhibition, % at 6.36 µM. shares compounds with PAD4 FP inh;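 active means mean inhibition across replicates above the hit cutoff set by the earlier primary screen, cut at about 15% in these data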;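 further: inhibitors block active-site labeling by the probe so polarization falls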
Large screens that a line does not name were inactive (follow-up assays come after a bar, where shown).

CN(C)c1ccc(O)c2c1CC1CC3[C@@H](N(C)C)C(=O)C(C(N)=O)C(=O)[C@]3(O)C(=O)C1C2=O (stereo partly drawn)	none (no result: EBNA-1 inh, LYPLA1 inh, GSTO1 counter, ZTA DNA inh, LYPLA2 counter)
Nc1ccc(N2CCCCC2)c2nonc12	LYPLA1 inh 79, PAD4 FP inh 69, GSTO1 counter 92, ZTA DNA inh 57, LYPLA2 counter 90 | GSTO1 inh conf 62 | LYPLA1 confirm inactive | LYPLA2 conf inactive
COc1cc(OC)c(NC(=O)Nc2ccc(OC)c(OC)c2)cc1Cl	none
COc1ccc(-c2cc(C(=O)Nc3c(C)n(C)n(-c4ccccc4)c3=O)no2)cc1	none
NC(=O)C1CCN(C2=C(Cl)C(=O)c3ccccc3C2=O)CC1	GSTO1 counter 87, LYPLA2 counter 42 | GSTO1 inh conf 80 | LYPLA2 conf 36
COCCCNC(=S)Nc1cccc(S(=O)(=O)NC2=NCCC2)c1	none
O=c1cc(-c2ccc(Cl)cc2)[nH][nH]1	PAD4 FP inh 60, GSTO1 counter 49 | GSTO1 inh conf inactive | PAD4 confirm inactive
Cc1cc(C)nc(/N=C(\N)Nc2cccc(OCc3ccccc3)c2)n1	none
Cc1[nH][nH]c(=O)c1C(c1c(C)[nH][nH]c1=O)c1cn(Cc2cccc3ccccc23)c2ccccc12	PAD4 FP inh 31, GSTO1 counter 55 | GSTO1 inh conf 41 | PAD4 confirm 25
COC1=CC(=O)C(O)=C(CCCCCCC/C=C/CCCCCCCC2=C(O)C(=O)C=C(OC)C2=O)C1=O	LYPLA1 inh 56, GSTO1 counter 91, LYPLA2 counter 51 | GSTO1 inh conf 90 | LYPLA1 confirm 72 | LYPLA2 conf 36
NC(=S)N=Nc1c(O)[nH]c2ccccc12	none
COC(=O)CCC(=O)OC1(C)C(=O)C=C2C=C(C3CC3)N(CCc3ccccn3)C=C2C1=O (stereo not drawn)	GSTO1 counter 43.2 | GSTO1 inh conf inactive
OC(CNCC1CCCO1)Cn1c2ccc(Cl)cc2c2cc(Cl)ccc21 (stereo not drawn)	none
CCN(CC)S(=O)(=O)c1ccc(NS(=O)(=O)c2ccc(O)c([N+](=O)[O-])c2)cc1	none
O=C(NCC1CC1)c1cc([N+](=O)[O-])cc([N+](=O)[O-])c1	none
Cc1cc(N)ccc1N1CCCC1	LYPLA1 inh 22, PAD4 FP inh 28, GSTO1 counter 73, LYPLA2 counter 29 | GSTO1 inh conf inactive | LYPLA1 confirm inactive | LYPLA2 conf inactive
O=C1CCCC2=C1C1(O)C(=O)c3ccccc3C1(O)O2 (stereo not drawn)	PAD4 FP inh 45, GSTO1 counter 70 | GSTO1 inh conf 68 | PAD4 confirm 33
N=C1CCC(=N)c2c1c(O)c1ccccc1c2O	LYPLA1 inh 31, PAD4 FP inh 43, GSTO1 counter 77, ZTA DNA inh 37, LYPLA2 counter 42 | GSTO1 inh conf 77 | LYPLA1 confirm inactive | LYPLA2 conf inactive
O=C(NCCCN1CCOCC1)c1cc(-c2ccccc2)nc2ccccc12	none
C/C(=N\Nc1ccc(C)c(Cl)c1)c1cccnc1	none
COc1ccc2nc(NC(=O)CSc3ccccc3)sc2c1	none
O=C1N/C(=C\c2ccc(O)cc2)C(=O)c2ccccc21	PAD4 FP inh 30, GSTO1 counter 75 | GSTO1 inh conf 79 | PAD4 confirm inactive
Cc1nc(NCCc2ccccc2)sc1C(=O)N(C)C	none
Nc1c(N2CCCC2)cc(Cl)c2nonc12	LYPLA1 inh 72, GSTO1 counter 95, LYPLA2 counter 72 | GSTO1 inh conf 49 | LYPLA1 confirm inactive | LYPLA2 conf inactive
CCc1ccc(S(=O)(=O)/N=C2\C=C(Nc3ccc(C(=O)O)cc3)C(=O)c3ccccc32)cc1	PAD4 FP inh 69, GSTO1 counter 94, ZTA DNA inh 53 | GSTO1 inh conf 91 | ZTA inh confirm 52 | EBNA-1 counter inactive
COc1ccc(NC(=S)NC(NC(=O)c2ccccc2Cl)C(Cl)(Cl)Cl)c([N+](=O)[O-])c1 (stereo not drawn)	none
O=C(COC(=O)c1cc[n+]([O-])cc1)Nc1cc([N+](=O)[O-])ccc1Cl	none
Oc1cccc(C=NCc2ccccc2)c1O	PAD4 FP inh 21, GSTO1 counter 89 | GSTO1 inh conf inactive | PAD4 confirm inactive
Cc1cc(C(=O)O)ccc1-n1c(C)ccc1C	GSTO1 counter 46, ZTA DNA inh 55 | GSTO1 inh conf inactive | ZTA inh confirm 57 | EBNA-1 counter inactive
COc1ccccc1C(=O)NC(CCSC)C(=O)NNC(=O)c1ccccc1O (stereo not drawn)	none (no result: EBNA-1 inh, GSTO1 counter)
O=C(CSc1n[nH]c(=O)[nH]c1=O)Nc1ccc2c(c1)C(=O)c1ccccc1C2=O	LYPLA1 inh 14, GSTO1 counter 61 | GSTO1 inh conf 78 | LYPLA1 confirm inactive
[C-]#[N+][C@H](O[C@@H]1O[C@H](CO)[C@@H](O)[C@H](O)[C@H]1O)c1ccccc1	none
Cc1cccc(NC(=O)Cn2nnc(C(=O)Nc3ccc(F)c(Cl)c3)c2N)c1	GSTO1 counter 43 | GSTO1 inh conf inactive
CN(c1ccccc1)S(=O)(=O)c1cccc(NC(=O)CSc2nccc(=O)[nH]2)c1	none (no result: EBNA-1 inh, LYPLA1 inh, GSTO1 counter, ZTA DNA inh, LYPLA2 counter)
